An excerpt weighted towards active compounds, which were near 3.1% of everything screened.
LGR2 inh – Drosophila LGR2 receptor signaling inhibition; HEK293 LGR2, CRE-luciferase, bursicon-stimulated, 4 h; inhibition, % at 9.99 µM; 380,000 tested, 0.35% active; AID 720647;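 active = drop in luminescence signal, shown as inhibition above about 50% in the replicate tests, limit read from the data, passing the limit was not always enough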;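 note: agonist challenge used bursicon conditioned medium at about half maximal strength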
EWS-Fli block – EWS/Fli transcriptional activity inhibition; A673 NR0B1-luciferase reporter, viability-normalised; inhibition, % at 12.6 µM; 350,000 tested, 0.67% active; AID 651661;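 active = mean inhibition of at least 50% after viability correction, with every replicate also passing that limit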;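 note: firefly luciferase signal divided by Alamar Blue viability fluorescence both relative to DMSO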
TWEAK-Fn14 inh – inhibitors of TWEAK-Fn14 interaction signaling; TWEAK-stimulated Fn14 reporter cells, luciferase luminescence, 8 h; inhibition, % at 10 µM; 360,000 tested, 2% active; in the data active = inhibition above about 50%
PAX8 inh HTS – lowers PAX8-driven luciferase in RMG-I cells; 360,000 tested, 1.2% active; RMG-I TPO-luciferase reporter, SteadyGlo, 24 h; inhibition, % at 12.6 µM;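 active = mean replicate inhibition at least 60% with every replicate also reaching 60%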;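 note: luciferase light reporting Pax8 driven TPO promoter activity; plate controls were median of neutral control wells for no effect and mitoxantrone controls for full effect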
TROY signal inh – blocks TROY-dependent signaling in reporter cells; 360,000 tested, 0.98% active; inhibition, % at 10 µM; Q293 LMP1-TROYcd NF-kB luciferase reporter, 4 h;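 active = compounds whose plate-normalised and pattern-corrected inhibition of the luciferase reporter signal at the single screening dose is 50% or more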
LMP1 NFkB inh – inhibitors of Epstein-Barr LMP1-induced NF-kappaB reporter; LMP1-induced NF-kappaB luciferase reporter cells, luminescence; inhibition, % at 12.5 µM; 350,000 tested, 0.69% active; in the data active = inhibition above about 41%;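 note: 0% = neutral control wells and 100% = reference inhibitor control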
DNA binding – small molecule DNA binding by fluorescence polarization; shares compounds with EWS-Fli block; salmon sperm DNA acridine orange fluorescence polarization; AC35, µM (top dose mostly 68 µM), inactives show at the top dose activity change, negative = DNA binding; 640 tested, 2% active;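 active = fitted curve reaches a 35% signal fall AC35 below twice the sample's top valid tested dose, actives reach about 48 µM in these data; inactive = the rest, including activity in the rising direction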;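 note: lower polarization ratio signals compound binding to DNA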
* hit, by the source's call; . = no result shown; ! = a repeat was not active.

SMILES	LGR2 inh	EWS-Fli block	TWEAK-Fn14 inh	PAX8 inh HTS	TROY signal inh	LMP1 NFkB inh	DNA binding
COC(=O)C[C@@H]1CC[C@@H]2[C@H](COc3ccc(NC(=O)c4ccccc4)cc3C(=O)N2C)O1	1.1	57.5*	.	6.3	.	.	-6.2%
Cc1ccc(S(=O)(=O)N(C)C[C@@H]2Oc3cc(C#Cc4ccncc4)ccc3S(=O)(=O)N([C@@H](C)CO)C[C@H]2C)cc1	.	52.5*	.	82.6*	.	.	-2.6%
C[C@@H]1CN([C@H](C)CO)S(=O)(=O)c2ccc(C#CC(C)(C)O)cc2O[C@H]1CN(C)Cc1ccc(-c2ccccc2)cc1	1.1	57.9*	.	.	.	.	-15.1%
COc1cc(-c2noc(C)c2C#Cc2nccn2C)cc(OC)c1OC	-6.1	51.5*	-3.6	24.5	-11.3	-1.3	-9.4%
Oc1[nH]c2ccc(Br)cc2c1N=NC(=S)N1CCOCC1	-1.6	57.1*	104.7*	91.2*	49.3	9.9	-3.3%
O=C(Nc1cccc(Oc2ccc3c(c2)C(=O)NC3=O)c1)c1cccs1	16.5	73.7*	-11.6	-6.0	14.4	1.1	-6.1%
COc1ccc(C(=O)Nc2ccc(OCc3ccccc3)cc2)cc1[N+](=O)[O-]	.	.	-1.5	.	22.9	15.0	.
Cc1ccc(C(=O)CN2C(=O)c3ccccc3S2(=O)=O)cc1	95.4*	77.5*	98.9*	70.9*	82.9*	74.4*	2.8%
O=C(Nc1nc(-c2ccc(F)c(F)c2)cs1)c1ccc(OCC2CCCO2)cc1 (stereo not drawn)	6.7	73.9*	33.8	14.4	31.6	33.3	-6.0%
COc1ccc2c3c([nH]c2c1)[C@@H](CO)N(C)CC31CCN(C(=O)Nc2c(C)noc2C)CC1	-8.5	-7.9	.	-2.3	.	.	.
O=C(C1CC1)N1C[C@@H]2N[C@H](C1)C2c1ccc(/C=C/c2ccccc2)cc1 (stereo partly drawn)	3.0	53.4*!	.	-90.3	.	.	5.0%
Cc1noc(C)c1NC(=O)N[C@@H]1CC[C@H](CC(=O)Nc2ccccc2)O[C@@H]1CO	-11.9	2.3	.	.	.	.	.
Cc1csc(CNc2ncnc3ccc(-c4cccnc4)cc23)c1	-7.0	17.9	21.0	-7.4	29.1	-4.6	.
Cc1ccc(S(=O)(=O)Nc2ccc3c(c2)C(=O)N([C@H](C)CO)C[C@@H](C)[C@@H](CN(C)Cc2ccc(C(=O)Nc4ccccc4N)cc2)O3)cc1	7.4	51.3*	.	5.3	.	.	-9.5%
CCOc1ccc2nc(NC(=O)c3cnccn3)sc2c1	.	.	19.5	.	-69.2	-3.1	.
CCOc1ccc(C(c2c(NC(=O)c3ccccc3)sc(C)c2C)N2CCN(CCO)CC2)cc1 (stereo not drawn)	-4.7	80.4*	25.9	4.3	-1.6	3.1	-14.5%
CCCNC(=O)Nc1ccc2c(c1)C(=O)N(C)C[C@H](OC)[C@@H](C)CN(C(=O)C1CCCCC1)[C@@H](C)CO2	16.8	11.2	.	-1.6	.	.	.
Cc1cc(C)c(N=C2C(=O)Nc3ccccc32)c(C)c1	-7.8	24.0	21.5	-3.0	28.7	19.2	.
COc1ccc(OC)c(-n2c(-c3ccccc3)n[nH]c2=S)c1	.	.	3.2	.	-3.6	-1.1	.
C[C@@H]1CN([C@@H](C)CO)C(=O)c2cccc(N(C)C)c2O[C@@H]1CN(C)Cc1ccc(C(=O)Nc2ccccc2N)cc1	.	53.8*	.	36.6	.	.	-12.5%
CC(C)NC(=O)Nc1ccc2c(c1)C(=O)N([C@H](C)CO)C[C@H](C)[C@@H](CN(C)S(=O)(=O)c1ccccc1)OCCCC[C@H](C)O2	1.7	1.0	.	-5.0	.	.	.
CCC(=O)Nc1ccc2c(c1)C(=O)N(C)[C@@H]1CC[C@H](CC(=O)N[C@@H](C)c3ccccc3)O[C@@H]1CO2	9.4	-1.3	.	7.5	.	.	.
O=C(NNc1nc2ccc(F)cc2s1)c1cccc(F)c1	-58.7	17.0	-6.8	-20.3	-1.2	5.0	.
C[C@@H]1CN([C@@H](C)CO)C(=O)c2cc(NS(=O)(=O)c3ccc(Cl)cc3)ccc2O[C@@H]1CN(C)Cc1ccc(C(=O)Nc2ccccc2N)cc1	5.6	53.2*	.	.	.	.	-2.1%
COc1cccc(-c2ccc3c(c2)O[C@@H](CN(C)C(=O)c2ccccc2F)[C@@H](C)CN([C@H](C)CO)S3(=O)=O)c1	15.0	8.3	.	12.7	.	.	.
CCOC(=O)c1c(-c2ccc(C)cc2)csc1NC(=O)CCN1CCOCC1	-1.7	81.0*	8.7	12.9	-1.9	-5.9	-9.1%
CC1(C)c2ccccc2C(=O)c2ccccc21	-7.7	-16.6	-1.3	4.9	-9.6	3.8	.
